In the supplement of paper PMC12669032:
Unmarked numbers belong to inactive results.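 Rule for the calls: active = AUC reduced over 20% with Padj below 0.05 in at least 2 of 3 replicates; inactive = otherwise.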

Key:
Test in all cases: growth AUC relative to DMSO control (median of replicates) (fraction); higher = more growth (less inhibition), active = hit call of the paper
Conditions in all cases: 20 µM; 24 h
Akkermansia muciniphila = test system: Akkermansia muciniphila
Procedure, shortened: (§1)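 OD600 was recorded every hour for 24 h in anaerobic monocultures of gut bacteria kept at 37 °C in mGAM, seeded at OD600 0.05 and given 20 µM compound in 1% DMSO. The area under each growth curve was scaled to the plate median of solvent-only wells, or to row and column medians for the industrial chemical plate. Before this step, the minimum OD was set to 0. Reported values are medians of three biological replicates run on separate days.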

Bacteroides caccae = test system: Bacteroides caccae
Procedure, shortened: as §1

Bacteroides clarus = test system: Bacteroides clarus
Procedure, shortened: as §1

Bacteroides dorei = test system: Bacteroides dorei
Procedure, shortened: as §1

Bacteroides stercoris = test system: Bacteroides stercoris
Procedure, shortened: as §1

[1] = test system: Bacteroides thetaiotaomicron
Procedure, shortened: as §1

Bacteroides uniformis = test system: Bacteroides uniformis
Procedure, shortened: as §1

[2] = test system: Bifidobacterium longum subsp. longum
Procedure, shortened: as §1

Clostridium difficile = test system: Clostridium difficile
Procedure, shortened: as §1

Collinsella aerofaciens = test system: Collinsella aerofaciens
Procedure, shortened: as §1

Coprococcus comes = test system: Coprococcus comes
Procedure, shortened: as §1

Escherichia coli ED1a = test system: Escherichia coli ED1a
Procedure, shortened: as §1

Escherichia coli IAI1 = test system: Escherichia coli IAI1
Procedure, shortened: as §1

Eubacterium rectale = test system: Eubacterium rectale
Procedure, shortened: as §1

[3] = test system: Fusobacterium nucleatum subsp. animalis
Procedure, shortened: as §1

Lactobacillus gasseri = test system: Lactobacillus gasseri
Procedure, shortened: as §1

Lactobacillus paracasei = test system: Lactobacillus paracasei
Procedure, shortened: as §1

Odoribacter splanchnicus = test system: Odoribacter splanchnicus
Procedure, shortened: as §1

[4] = test system: Parabacteroides distasonis
Procedure, shortened: as §1

Parabacteroides merdae = test system: Parabacteroides merdae
Procedure, shortened: as §1

Compound | growth AUC (Akkermansia muciniphila) | growth AUC (Bacteroides caccae) | growth AUC (Bacteroides clarus) | growth AUC (Bacteroides dorei) | growth AUC (Bacteroides stercoris) | growth AUC [1] | growth AUC (Bacteroides uniformis) | growth AUC [2] | growth AUC (Clostridium difficile) | growth AUC (Collinsella aerofaciens) | growth AUC (Coprococcus comes) | growth AUC (Escherichia coli ED1a) | growth AUC (Escherichia coli IAI1) | growth AUC (Eubacterium rectale) | growth AUC [3] | growth AUC (Lactobacillus gasseri) | growth AUC (Lactobacillus paracasei) | growth AUC (Odoribacter splanchnicus) | growth AUC [4] | growth AUC (Parabacteroides merdae)
CCCCCCCC/C=C\CCCCCCCCCCCC(=O)O | 1.05 | 1.01 | 1.02 | 0.995 | 1.01 | 1.02 | 1.01 | 0.902 | 1 | 0.983 | 0.96 | 1.02 | 1.01 | 0.983 | 1.02 | 0.979 | 0.991 | 1 | 0.914 | 1.01
O=C(Nc1ccc(F)cc1)c1cccc(Oc2cccc(C(F)(F)F)c2)n1 | 0.978 | 0.964 | 0.886 | 0.895 | 0.82 | 1 | 1.02 | 1.04 | 0.934 | 0.865 | 0.993 | 0.95 | 0.95 | 1.02 | 0.927 | 0.87 | 0.927 | 1.07 | 0.905 | 0.911
CCc1cccc(C)c1N(COC(C)C)C(=O)CCl | 1.07 | 1 | 1.01 | 1.03 | 0.998 | 0.993 | 1.04 | 1.02 | 0.956 | 1.03 | 1.03 | 1.05 | 1.01 | 1.04 | 0.961 | 0.99 | 1.07 | 1.1 | 1.04 | 0.982
Cc1cc(C2CC2)nc(Nc2ccc(O)cc2)n1 | 0.829 | 0.999 | 0.967 | 0.994 | 0.968 | 0.943 | 0.957 | 1.04 | 0.982 | 0.975 | 0.998 | 0.989 | 1.01 | 0.903 | 0.955 | 1.19 | 1.01 | 0.965 | 1.03 | 0.982
CCCOC(=O)c1ccc(O)cc1 | 0.879 | 0.979 | 0.986 | 1.02 | 0.993 | 0.989 | 0.984 | 1.01 | 0.98 | 1.01 | 1 | 0.986 | 0.971 | 0.951 | 0.985 | 1.06 | 1.01 | 0.945 | 1.01 | 0.988
CN(C)C(=O)Nc1cc(C(C)(C)C)on1 | 0.918 | 1.01 | 0.997 | 1.01 | 0.998 | 0.995 | 1.01 | 1.01 | 0.987 | 0.989 | 0.99 | 0.997 | 1.01 | 0.949 | 0.959 | 1.06 | 1 | 0.942 | 1.01 | 1
Cc1nn(C)c(OCC(=O)c2ccccc2)c1C(=O)c1ccc(Cl)cc1Cl | 1.04 | 0.955 | 0.978 | 0.987 | 1.17 | 0.933 | 0.852 | 0.992 | 0.947 | 1.01 | 1.02 | 0.995 | 1 | 1.04 | 1.02 | 1.02 | 0.991 | 0.961 | 0.674 (active) | 0.926
Cc1ccc(C)c(O)c1 | 0.958 | 1.02 | 0.98 | 1 | 0.996 | 1 | 1.01 | 1.05 | 1.01 | 1.01 | 0.988 | 0.996 | 1.01 | 0.958 | 0.988 | 1.02 | 0.953 | 1 | 0.991 | 1.03
S=C([S-])NCCNC(=S)[S-].S=C([S-])NCCNC(=S)[S-].[Mn+2].[Zn+2] | 0.974 | 1.02 | 1.1 | 1.06 | 1.06 | 0.975 | 1.07 | 1.03 | 0.994 | 1.03 | 0.99 | 0.996 | 1.03 | 1.22 | 1.06 | 1.03 | 1.08 | 0.967 | 1.01 | 1.01
CCCCCCCC/C=C\CCCCCCCCCCCCC | 0.969 | 0.961 | 0.982 | 1.05 | 0.986 | 0.995 | 0.997 | 0.964 | 1.05 | 1.02 | 1 | 0.987 | 1.03 | 0.946 | 0.961 | 1.08 | 0.875 | 0.968 | 1.01 | 0.991
CCc1cccc(C)c1NC(C)C(=O)O (racemic) | 1.21 | 1.01 | 0.98 | 0.931 | 0.965 | 1.03 | 0.996 | 1.04 | 1.03 | 0.985 | 1.04 | 0.986 | 0.977 | 1.19 | 1.04 | 0.97 | 0.968 | 0.999 | 0.978 | 1
CCN(CC)c1nc(C)cc(=O)[nH]1 | 1.08 | 0.974 | 1.03 | 1.02 | 1.11 | 0.996 | 0.961 | 1.02 | 1.01 | 1.01 | 1.04 | 0.995 | 0.998 | 0.907 | 1.06 | 0.998 | 0.989 | 1.03 | 1 | 1
